The source made the active and inactive calls. The calls were made as follows: active = hit-call score of the fitted dose curve at least 0.9, where 1 is the maximum; inactive = score below 0.9.
Each compound was assayed against Cytochrome P450 2C19 (Homo sapiens) (UniProt P33261) (assay: ERF_FR_ADME_hCYP2C19_Omeprazole: Eurofins (ERF) CYP450-related Enzyme Activity (ADME) Assay for CYP2C19, Omeprazole Substrate).
Method: ERF_FR_ADME_hCYP2C19_Omeprazole is a biochemical, single-readout assay that uses extracted gene-proteins in a cell-free assay. Measurements were taken 0.16 hour after chemical dosing in a 96-well plate. See CYP2C19 inhibition (HLM, omeprazole substrate).ERF_FR_ADME_hCYP2C19_Omeprazole is an assay component calculated from the ERF_FR_ADME_hCYP2C19_Omeprazole assay. It is designed to measure enzyme activity using a type of enzyme reporter as detected by peak area response of 5-hydroxyomeprazole with HPLC-MS/MS technology.Data from the assay component ERF_FR_ADME_hCYP2C19_Omeprazole was analyzed at the assay endpoint, ERF_FR_ADME_hCYP2C19_Omeprazole, in the positive analysis fitting direction relative to acetonitrile as the negative control and baseline of activity. Using a type of enzyme reporter, loss-of-signal activity can be used to understand changes in enzymatic activity as they relate to gene CYP2C19. To generalize the intended target to other relatable targets, this assay endpoint is annotated to the cyp intended target family, where the subfamily is steroidogenesis-related.
Assay is performed using 0.5uM omeprazole, cells are pre-incubated for 5 minutes, and then 10 minutes incubation with NADPH at 37C. Test Sample Requirements: Minimum for 1) Screen: 100 ul of 10 mM stock -OR- 1 to 2 mg (pre-weighed). 2) Dose Response: 250 ul of 10 mM stock -OR- 1.5 to 2 mg (pre-weighed).

Cytochrome P450 2C19 (Homo sapiens), sequence (P33261 whole entry, looked up): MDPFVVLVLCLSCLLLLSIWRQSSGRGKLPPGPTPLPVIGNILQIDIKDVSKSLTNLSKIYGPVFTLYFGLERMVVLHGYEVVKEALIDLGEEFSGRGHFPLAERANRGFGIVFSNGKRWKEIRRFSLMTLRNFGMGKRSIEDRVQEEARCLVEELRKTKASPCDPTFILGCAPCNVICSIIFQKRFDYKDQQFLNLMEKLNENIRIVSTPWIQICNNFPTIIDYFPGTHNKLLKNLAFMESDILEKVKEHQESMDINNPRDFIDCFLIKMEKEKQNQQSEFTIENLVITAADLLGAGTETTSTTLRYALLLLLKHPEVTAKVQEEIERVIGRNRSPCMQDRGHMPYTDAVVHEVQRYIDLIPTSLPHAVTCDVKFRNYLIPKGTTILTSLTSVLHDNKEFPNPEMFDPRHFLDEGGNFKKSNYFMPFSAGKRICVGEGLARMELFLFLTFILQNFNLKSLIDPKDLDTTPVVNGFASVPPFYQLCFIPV

Row | Structure (SMILES) | AC50
1 | O=C(/C=C/c1ccc(O)cc1)CC(=O)/C=C/c1ccc(O)cc1 | 1.74 µM (active)

Source: PubChem BioAssay AID2284090 (EPA ToxCast)
